Source: the supplement of paper PMC10849652
Targets with a hit are over-represented here; the source holds about 7,900 in all. About 0.6% of all pairs of compound and target were hits. Unmarked numbers belong to inactive results.

Tests used:
Test in all cases: log2 fold change, soluble protein after heating vs DMSO (PISA); higher = thermal stabilisation; K562 cells, 10 uM, 30 min; active = over 0.2 and 3.5 SD of the protein, either way, in both replicates (recomputed)
[1] = compound: CC[C@@H]1C(=O)N(C)c2cnc(Nc3ccc(C(=O)NC4CCN(C)CC4)cc3OC)nc2N1C1CCCC1
How it was run: (§1)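 K562 cells at 2×10^6 cells/mL were given 10 μM compound for 30 min. Aliquots then went through 3 min of heating across 48°C-58°C, were pooled, and were extracted in PBS with 0.5% NP-40 at 4°C, and the supernatant after 21,000xg for 90 min was quantified by TMTpro 16plex LC-MS/MS with channel sums equalised. Thermal stability relative to control samples, from duplicates, is given as log2 fold change.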

volasertib = compound: CC[C@@H]1C(=O)N(C)c2cnc(Nc3ccc(C(=O)N[C@H]4CC[C@H](N5CCN(CC6CC6)CC5)CC4)cc3OC)nc2N1C(C)C [volasertib]
How it was run: as §1

[2] = compound: CC[C@H](C)N1C=C(C2=C(C=C(C=C21)C3=CN=C(C=C3)N4CCNCC4)C(=O)NCC5=C(C=C(NC5=O)C)C)C
How it was run: as §1

epoxomicin = compound: CC[C@H](C)[C@@H](C(=O)N[C@@H]([C@@H](C)O)C(=O)N[C@@H](CC(C)C)C(=O)[C@]1(CO1)C)NC(=O)[C@H]([C@@H](C)CC)N(C)C(=O)C [epoxomicin]
How it was run: as §1

[3] = compound: CCn1c(C(=O)N(C2CC2)C2CC2)cc2c3c(ncn3C)c(Nc3cc(C)n(C)n3)nc21
How it was run: as §1

[4] = compound: CCn1cc(-c2ccnc3[nH]c(-c4cccc(CN(C)C)c4)cc23)c(-c2ccc(NC(=O)N(C)C)cc2)n1
How it was run: as §1

[5] = compound: CN(C)CC(=O)Nc1ccc2[nH]c(=O)c3ccccc3c2c1
How it was run: as §1

rosiglitazone = compound: CN(CCOC1=CC=C(C=C1)C[C@H]2C(=O)NC(=O)S2)C3=CC=CC=N3 (racemic) [rosiglitazone]
How it was run: as §1

[6] = compound: CN1C2=C(C3=C1C(=O)N(N=C3)CC4=CC(=CC=C4)N)SC(=C2)S(=O)C
How it was run: as §1

[7] = compound: CN1CCC(CNc2ccc3ncc(-c4cccc(OC(F)(F)F)c4)n3n2)CC1
How it was run: as §1

saracatinib = compound: CN1CCN(CCOc2cc(OC3CCOCC3)c3c(Nc4c(Cl)ccc5c4OCO5)ncnc3c2)CC1 [saracatinib]
How it was run: as §1

sotrastaurin = compound: CN1CCN(c2nc(C3=C(c4c[nH]c5ccccc45)C(=O)NC3=O)c3ccccc3n2)CC1 [sotrastaurin]
How it was run: as §1

alvocidib = compound: CN1CC[C@H](c2c(O)cc(O)c3c(=O)cc(-c4ccccc4Cl)oc23)[C@H](O)C1 [alvocidib]
How it was run: as §1

Tubastatin A = compound: CN1CCc2c(c3ccccc3n2Cc2ccc(C(=O)NO)cc2)C1 [Tubastatin A]
How it was run: as §1

[8] = compound: CNC(=O)C1=CC=CC=C1NC2=NC(=NC=C2Cl)NC3=C(C=C(C=C3)N4CCOCC4)OC
How it was run: as §1

defactinib = compound: CNC(=O)c1ccc(Nc2ncc(C(F)(F)F)c(NCc3nccnc3N(C)S(C)(=O)=O)n2)cc1 [defactinib]
How it was run: as §1

rucaparib = compound: CNCc1ccc(-c2[nH]c3cc(F)cc4c3c2CCNC4=O)cc1 [rucaparib]
How it was run: as §1

[9] = compound: CNc1nc(-c2ccc3c(N)n[nH]c3c2)cc(N2C[C@@H](C(=O)NC3CCCCC3)CC[C@H]2C)n1
How it was run: as §1

encorafenib = compound: COC(=O)N[C@@H](C)CNc1nccc(-c2cn(C(C)C)nc2-c2cc(Cl)cc(NS(C)(=O)=O)c2F)n1 [encorafenib]
How it was run: as §1

[10] = compound: COC(=O)[C@H](CCSC)NC(=O)C1=C(C=C(C=C1)NC[C@H](CS)N)C2=CC=CC=C2
How it was run: as §1

Sequence of UniProt Q96JG6 (Q96JG6 whole entry, looked up): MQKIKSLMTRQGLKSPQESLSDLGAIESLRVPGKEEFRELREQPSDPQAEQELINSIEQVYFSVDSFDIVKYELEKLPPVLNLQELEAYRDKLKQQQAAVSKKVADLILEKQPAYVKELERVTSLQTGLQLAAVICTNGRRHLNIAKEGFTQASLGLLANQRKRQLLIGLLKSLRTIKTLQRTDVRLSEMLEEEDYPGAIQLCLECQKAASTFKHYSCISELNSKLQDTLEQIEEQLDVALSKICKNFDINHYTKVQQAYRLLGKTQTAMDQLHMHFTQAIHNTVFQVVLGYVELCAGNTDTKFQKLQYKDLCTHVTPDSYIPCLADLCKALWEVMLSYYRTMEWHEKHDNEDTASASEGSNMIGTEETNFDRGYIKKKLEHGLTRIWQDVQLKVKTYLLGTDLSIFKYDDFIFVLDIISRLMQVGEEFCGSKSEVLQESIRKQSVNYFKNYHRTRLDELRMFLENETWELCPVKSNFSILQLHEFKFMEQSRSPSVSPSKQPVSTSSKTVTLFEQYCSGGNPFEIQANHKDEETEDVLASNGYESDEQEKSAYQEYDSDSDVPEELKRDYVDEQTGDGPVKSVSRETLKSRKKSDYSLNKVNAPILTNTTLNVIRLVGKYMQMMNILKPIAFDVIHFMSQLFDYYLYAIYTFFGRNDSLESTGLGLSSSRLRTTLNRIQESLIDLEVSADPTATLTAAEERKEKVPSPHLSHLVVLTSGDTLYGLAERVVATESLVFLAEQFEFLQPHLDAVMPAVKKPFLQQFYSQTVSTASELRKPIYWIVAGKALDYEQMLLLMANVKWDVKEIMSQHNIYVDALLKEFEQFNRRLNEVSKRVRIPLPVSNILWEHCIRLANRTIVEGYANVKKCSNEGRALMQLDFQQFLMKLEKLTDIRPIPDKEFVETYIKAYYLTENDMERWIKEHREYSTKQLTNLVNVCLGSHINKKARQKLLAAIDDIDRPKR
Sequence of UniProt Q9BUB7 (Q9BUB7 whole entry, looked up): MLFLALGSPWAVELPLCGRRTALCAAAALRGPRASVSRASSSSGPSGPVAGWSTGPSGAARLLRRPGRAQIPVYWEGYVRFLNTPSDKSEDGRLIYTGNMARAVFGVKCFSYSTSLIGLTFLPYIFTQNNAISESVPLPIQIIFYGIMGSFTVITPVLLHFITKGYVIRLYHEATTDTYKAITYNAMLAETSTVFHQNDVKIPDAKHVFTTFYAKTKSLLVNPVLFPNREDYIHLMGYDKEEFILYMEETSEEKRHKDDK
Sequence of UniProt Q9NYU2 (Q9NYU2 whole entry, looked up): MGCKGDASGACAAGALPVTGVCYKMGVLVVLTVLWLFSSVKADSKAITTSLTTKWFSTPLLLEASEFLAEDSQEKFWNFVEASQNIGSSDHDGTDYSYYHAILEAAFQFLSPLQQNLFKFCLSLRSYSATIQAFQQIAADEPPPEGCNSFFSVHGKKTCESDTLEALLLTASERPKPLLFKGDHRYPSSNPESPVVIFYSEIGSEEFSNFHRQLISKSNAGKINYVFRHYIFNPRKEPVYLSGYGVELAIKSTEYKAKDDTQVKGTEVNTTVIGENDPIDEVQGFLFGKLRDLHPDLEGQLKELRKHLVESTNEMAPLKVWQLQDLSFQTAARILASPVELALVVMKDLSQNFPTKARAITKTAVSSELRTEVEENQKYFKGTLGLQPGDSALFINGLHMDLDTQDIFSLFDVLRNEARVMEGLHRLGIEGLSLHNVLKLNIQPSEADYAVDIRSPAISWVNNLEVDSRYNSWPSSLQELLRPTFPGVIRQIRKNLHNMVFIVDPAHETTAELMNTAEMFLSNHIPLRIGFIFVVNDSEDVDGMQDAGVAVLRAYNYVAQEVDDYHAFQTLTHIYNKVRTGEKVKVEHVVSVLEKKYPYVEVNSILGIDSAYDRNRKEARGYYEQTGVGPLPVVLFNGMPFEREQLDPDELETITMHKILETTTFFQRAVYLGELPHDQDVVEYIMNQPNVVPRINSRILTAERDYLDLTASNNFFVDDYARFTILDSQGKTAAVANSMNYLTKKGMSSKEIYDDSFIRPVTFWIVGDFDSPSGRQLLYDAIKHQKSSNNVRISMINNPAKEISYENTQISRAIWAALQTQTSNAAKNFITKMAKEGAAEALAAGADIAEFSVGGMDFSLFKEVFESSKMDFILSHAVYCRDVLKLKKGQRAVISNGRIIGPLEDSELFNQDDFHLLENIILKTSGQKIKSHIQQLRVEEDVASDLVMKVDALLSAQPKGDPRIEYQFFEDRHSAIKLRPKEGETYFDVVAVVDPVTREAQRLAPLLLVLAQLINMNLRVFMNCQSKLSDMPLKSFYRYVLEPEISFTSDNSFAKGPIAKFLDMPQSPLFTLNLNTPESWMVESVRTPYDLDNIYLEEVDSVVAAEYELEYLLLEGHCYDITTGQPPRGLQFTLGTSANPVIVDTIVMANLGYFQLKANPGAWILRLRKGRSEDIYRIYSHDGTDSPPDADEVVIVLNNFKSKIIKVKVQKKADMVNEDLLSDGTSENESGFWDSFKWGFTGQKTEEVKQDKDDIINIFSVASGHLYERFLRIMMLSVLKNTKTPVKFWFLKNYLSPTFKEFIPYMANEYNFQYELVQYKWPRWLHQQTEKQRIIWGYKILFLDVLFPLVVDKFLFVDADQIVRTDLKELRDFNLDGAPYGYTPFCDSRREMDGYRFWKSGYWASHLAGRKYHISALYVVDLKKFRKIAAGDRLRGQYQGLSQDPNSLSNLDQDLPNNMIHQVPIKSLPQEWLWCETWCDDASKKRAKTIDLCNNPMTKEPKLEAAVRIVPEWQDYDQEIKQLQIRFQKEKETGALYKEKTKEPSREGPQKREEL
Sequence of UniProt Q8WVY7 (Q8WVY7 whole entry, looked up): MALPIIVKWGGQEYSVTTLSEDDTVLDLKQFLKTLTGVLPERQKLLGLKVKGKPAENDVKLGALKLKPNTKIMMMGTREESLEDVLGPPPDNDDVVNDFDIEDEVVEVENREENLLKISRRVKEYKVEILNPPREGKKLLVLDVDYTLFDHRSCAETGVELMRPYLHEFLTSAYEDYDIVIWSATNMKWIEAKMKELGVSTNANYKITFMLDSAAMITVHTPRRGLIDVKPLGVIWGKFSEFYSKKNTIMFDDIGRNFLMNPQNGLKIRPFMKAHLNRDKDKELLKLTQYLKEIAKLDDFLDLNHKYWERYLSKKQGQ
Sequence of UniProt Q5BJH2 (Q5BJH2 whole entry, looked up): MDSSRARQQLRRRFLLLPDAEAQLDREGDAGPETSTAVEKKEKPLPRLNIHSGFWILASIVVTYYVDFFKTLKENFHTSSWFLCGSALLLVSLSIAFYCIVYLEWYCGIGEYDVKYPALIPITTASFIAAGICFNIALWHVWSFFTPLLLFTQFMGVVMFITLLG
Sequence of UniProt O14773 (O14773 whole entry, looked up): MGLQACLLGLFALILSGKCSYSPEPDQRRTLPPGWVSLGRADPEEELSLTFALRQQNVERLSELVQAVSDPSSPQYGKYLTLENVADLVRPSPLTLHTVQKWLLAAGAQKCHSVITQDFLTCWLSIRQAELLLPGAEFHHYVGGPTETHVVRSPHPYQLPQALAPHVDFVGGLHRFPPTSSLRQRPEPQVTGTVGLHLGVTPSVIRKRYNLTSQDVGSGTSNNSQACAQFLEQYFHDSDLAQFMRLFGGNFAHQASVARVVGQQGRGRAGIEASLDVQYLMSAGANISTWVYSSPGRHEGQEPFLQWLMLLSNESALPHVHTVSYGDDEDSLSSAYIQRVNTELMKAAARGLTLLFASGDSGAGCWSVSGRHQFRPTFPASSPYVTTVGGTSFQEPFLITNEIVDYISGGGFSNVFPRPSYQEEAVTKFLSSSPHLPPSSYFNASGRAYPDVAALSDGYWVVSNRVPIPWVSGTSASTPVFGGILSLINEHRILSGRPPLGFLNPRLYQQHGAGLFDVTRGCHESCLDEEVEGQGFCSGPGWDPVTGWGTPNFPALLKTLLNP
Sequence of UniProt Q9Y4E8 (Q9Y4E8 whole entry, looked up): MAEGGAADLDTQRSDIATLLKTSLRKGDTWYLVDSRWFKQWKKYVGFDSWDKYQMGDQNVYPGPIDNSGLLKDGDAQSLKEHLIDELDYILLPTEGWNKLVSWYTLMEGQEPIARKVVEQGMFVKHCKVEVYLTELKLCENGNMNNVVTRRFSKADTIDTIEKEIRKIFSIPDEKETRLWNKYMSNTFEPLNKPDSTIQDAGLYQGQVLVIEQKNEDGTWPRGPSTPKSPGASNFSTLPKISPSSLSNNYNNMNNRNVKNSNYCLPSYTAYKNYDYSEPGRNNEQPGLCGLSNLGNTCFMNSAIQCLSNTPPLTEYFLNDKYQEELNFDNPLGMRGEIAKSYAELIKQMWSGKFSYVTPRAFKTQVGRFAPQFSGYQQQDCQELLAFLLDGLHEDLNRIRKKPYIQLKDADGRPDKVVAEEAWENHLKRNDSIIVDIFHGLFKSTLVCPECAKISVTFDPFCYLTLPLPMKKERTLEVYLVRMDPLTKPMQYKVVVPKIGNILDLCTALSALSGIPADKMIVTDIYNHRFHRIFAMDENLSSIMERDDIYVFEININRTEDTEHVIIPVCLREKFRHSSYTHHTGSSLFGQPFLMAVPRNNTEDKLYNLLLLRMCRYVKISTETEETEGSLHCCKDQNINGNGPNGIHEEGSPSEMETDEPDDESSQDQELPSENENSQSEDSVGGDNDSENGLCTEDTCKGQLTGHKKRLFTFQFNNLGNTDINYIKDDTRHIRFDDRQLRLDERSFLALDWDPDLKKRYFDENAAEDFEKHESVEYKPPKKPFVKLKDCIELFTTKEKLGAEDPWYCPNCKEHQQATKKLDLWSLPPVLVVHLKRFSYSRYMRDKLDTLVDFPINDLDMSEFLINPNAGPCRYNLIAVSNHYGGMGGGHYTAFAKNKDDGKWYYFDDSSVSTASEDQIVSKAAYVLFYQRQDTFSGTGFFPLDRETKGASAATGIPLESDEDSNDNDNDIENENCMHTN

Target	log2 fold change [1]	log2 fold change (volasertib)	log2 fold change [2]	log2 fold change (epoxomicin)	log2 fold change [3]	log2 fold change [4]	log2 fold change [5]	log2 fold change (rosiglitazone)	log2 fold change [6]	log2 fold change [7]	log2 fold change (saracatinib)	log2 fold change (sotrastaurin)	log2 fold change (alvocidib)	log2 fold change (Tubastatin A)	log2 fold change [8]	log2 fold change (defactinib)	log2 fold change (rucaparib)	log2 fold change [9]	log2 fold change (encorafenib)	log2 fold change [10]
UGGT1 (UniProt Q9NYU2)	-0.01	-0.058	0.03	-0.006	0.019	0.002	-0.024	-0.004	0.008	0.049	-0.006	-0.034	-0.037	0.022	-0.005	0.019	0.009	-0.033	0.017	-0.002
VRK2 (UniProt Q86Y07)	0.034	-0.049	0.054	0.021	-0.072	-0.005	-0.009	0.019	-0.04	0.229 (active)	-0.036	0.075	0.4 (active)	0.014	-0.102	0.106	-0.039	-0.017	-0.001	-0.092
U2AF2 (UniProt P26368)	-0.057	-0.231 (active)	0.039	-0.024	0.029	0	0.002	0.003	0	-0.307 (active)	0.022	0.056	-0.038	-0.007	-0.181	-0.035	0.163	-0.037	-0.037	0.001
USP15 (UniProt Q9Y4E8)	-0.095	-0.32 (active)	0.066	0.03	-0.032	-0.056	0.031	0.058	-0.006	-0.129	-0.013	-0.093	-0.069	0.014	0.049	-0.093	0.032	0.019	0.061	-0.031
UBAP1 isoform 4 (UniProt Q9NZ09)	-0.012	-0.545 (active)	0	0.092	-0.037	0.006	-0.034	0.022	0.023	-0.089	-0.023	-0.032	-0.038	0.007	-0.028	-0.08	0.089	-0.053	-0.05	0.006
XRCC5 (UniProt P13010)	-0.172	-0.482	0.207	0.069	-0.103	0.009	0.169	0.114	0.124	-0.087	-0.057	-0.332	-0.214	0.173	-0.032	-0.37	0.07	0.048	0.21	-0.067
UBLCP1 (UniProt Q8WVY7)	-0.191	-0.356 (active)	0.019	0.168	-0.059	-0.072	0.039	0.019	-0.024	0.013	0.036	-0.032	0.024	0.147	0.027	-0.016	-0.068	-0.038	0.088	-0.034
VPS50 (UniProt Q96JG6)	-0.168	-0.415 (active)	0.08	0.009	-0.037	-0.026	0.009	0.008	0.036	-0.101	-0.108	-0.089	-0.07	0.036	0.04	-0.11	0.033	-0.012	0.1	-0.022
USP24 (UniProt Q9UPU5)	-0.04	-0.1	-0.047	0.073	-0.072	-0.062	0.055	-0.025	-0.123	0.137	0.033	0.092	-0.061	-0.143	0.034	-0.079	-0.03	0.278	0.048	-0.034
TPP1 (UniProt O14773)	-0.647 (active)	-1.09 (active)	-0.002	0.019	0.033	-0.117	0.007	0.007	-0.001	-0.569 (active)	-0.008	-0.005	-0.005	0.005	0.007	0.049	-0.013	-0.013	0.018	0.011
TTC38 (UniProt Q5R3I4)	0.076	0.253	0.041	0.012	-0.017	-0.05	0.136	-0.015	-0.049	-0.039	-0.045	0.086	-0.132	0.578 (active)	-0.062	-0.262	0.435	0.293	-0.02	-0.011
TMEM70 (UniProt Q9BUB7)	0.005	0.064	-0.017	0.001	0.257 (active)	-0.055	0.001	0.021	-0.048	-0.288 (active)	0.106	0.028	0.015	0.011	0.142	-0.004	-0.057	-0.001	0.009	0
TMEM263 (UniProt Q8WUH6)	-0.462 (active)	-0.5	-0.03	0.005	-0.004	-0.105	0.024	0.015	-0.057	-1.32 (active)	0.027	-0.046	0.025	-0.049	-0.161	0.007	-0.031	-0.057	0.015	-0.015
TMEM128 (UniProt Q5BJH2)	-0.076	-0.005	0.015	0.003	0.006		0.149	0.032	-0.033		0.083	0.01	-0.082	-0.011	-0.023	-0.045	0.019	-0.062	-0.006	-0.006
TMEM268 isoform 3 (UniProt Q5VZI3)	-0.088	-0.005	0.112	0.536 (active)	0.093	0.013		0.098	0.025	-0.123	0.033	-0.103	0.069	0.131	-0.017		-0.021	0.046	-0.19	
TNFRSF8 (UniProt P28908)	0.134	0.011	-0.034	0.016	-0.003	-0.016	0.009	-0.011	-0.051	0.201	0.037	0.092	-0.013	0.031	-0.013	-0.034	0.012	0.04	-0.046	-0.02
